Measured values reported in PubChem BioAssay.
Inconclusive results are not listed. Activity calls are given as the source filed them. Unless noted, no stated cut-off is given here; in the data, active means fluorescence slope change above about 50%; inconclusive means mostly about 31% to 49%; inactive means weaker than that.

How the values were obtained:
[1] = target: ATP-dependent translocase ABCB1 (Homo sapiens) (UniProt P08183); test: P-glycoprotein substrate transport blockade – cell-based (AID 377); details: MDR1-expressing cells, fluorescent substrate accumulation slope; stronger effect = higher value; concentration not given here
Chain of ATP-dependent translocase ABCB1 (Homo sapiens) (P08183 whole entry, looked up): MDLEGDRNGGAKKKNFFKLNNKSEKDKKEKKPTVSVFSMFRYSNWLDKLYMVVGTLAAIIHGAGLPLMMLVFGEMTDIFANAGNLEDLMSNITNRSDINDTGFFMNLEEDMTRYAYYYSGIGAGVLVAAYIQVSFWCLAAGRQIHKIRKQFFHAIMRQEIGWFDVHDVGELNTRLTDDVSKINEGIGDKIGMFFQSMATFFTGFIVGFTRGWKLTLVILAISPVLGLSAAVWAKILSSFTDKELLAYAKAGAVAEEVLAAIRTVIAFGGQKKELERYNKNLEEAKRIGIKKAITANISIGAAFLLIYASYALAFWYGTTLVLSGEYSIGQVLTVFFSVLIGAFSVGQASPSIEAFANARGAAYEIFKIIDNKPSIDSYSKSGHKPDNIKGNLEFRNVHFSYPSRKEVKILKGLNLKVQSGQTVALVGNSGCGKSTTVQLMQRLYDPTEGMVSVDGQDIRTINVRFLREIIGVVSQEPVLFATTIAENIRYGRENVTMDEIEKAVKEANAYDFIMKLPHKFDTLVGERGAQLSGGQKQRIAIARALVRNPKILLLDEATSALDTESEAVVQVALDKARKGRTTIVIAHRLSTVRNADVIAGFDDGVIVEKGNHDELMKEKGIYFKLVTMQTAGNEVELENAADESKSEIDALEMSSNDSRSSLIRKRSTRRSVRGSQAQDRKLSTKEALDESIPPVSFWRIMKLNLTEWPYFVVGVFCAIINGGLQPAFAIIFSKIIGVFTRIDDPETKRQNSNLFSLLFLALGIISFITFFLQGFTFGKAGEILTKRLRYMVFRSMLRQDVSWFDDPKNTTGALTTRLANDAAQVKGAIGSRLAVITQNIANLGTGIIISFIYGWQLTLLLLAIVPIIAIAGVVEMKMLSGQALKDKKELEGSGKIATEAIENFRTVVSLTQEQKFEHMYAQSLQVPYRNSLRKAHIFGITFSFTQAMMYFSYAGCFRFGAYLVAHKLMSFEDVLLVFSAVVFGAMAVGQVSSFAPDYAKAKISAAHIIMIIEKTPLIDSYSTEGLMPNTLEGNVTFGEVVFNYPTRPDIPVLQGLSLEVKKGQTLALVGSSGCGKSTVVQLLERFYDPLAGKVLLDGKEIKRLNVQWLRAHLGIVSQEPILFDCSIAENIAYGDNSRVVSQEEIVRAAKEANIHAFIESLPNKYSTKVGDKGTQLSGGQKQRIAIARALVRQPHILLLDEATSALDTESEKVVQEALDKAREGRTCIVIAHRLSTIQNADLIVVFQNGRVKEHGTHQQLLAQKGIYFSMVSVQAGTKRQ

[2] = compounds altering viability of human ES cells (AID 493140; call rule not given here;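 further: cells exposed to compounds for four days before counting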); details: human embryonic stem cell survival screen; stronger effect = higher value
[3] = P. berghei load reduction in hepatocytes – cell-based, HepG2, luciferase luminescence, HepG2 viability, primary screen (AID 624349; in the data active means parasite load remaining mostly below about 12%, no sharp cut-off; inactive means mostly above about 10%;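 further: 100% = mean of DMSO negative control wells on the same plate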); details: P. berghei liver stage in HepG2, luciferase luminescence, concentration not given here; parasite load remaining: stronger effect = lower value; viability: measured here: HepG2 viability without parasites

| Structure (SMILES) | fluorescence slope change [1] | survival [2] | parasite load remaining [3] | viability [3] |
| --- | --- | --- | --- | --- |
| CC[C@H](C)[C@H]1O[C@]2(CC[C@@H]1C)C[C@@H]1C[C@@H](C/C=C(\C)C(O[C@H]3C[C@H](OC)[C@@H](O[C@H]4C[C@H](OC)[C@@H](O)[C@H](C)O4)[C@H](C)O3)[C@@H](C)/C=C/C=C3\CO[C@@H]4[C@H](O)C(C)=C[C@@H](C(=O)O1)[C@]34O)O2 (some centres not stated) | 136% (active) | 17.6 (inactive) | 93.7% (inactive) | 89.6% |
| c1ccc2c(c1)CN1CCCCC1=N2 | 0.4% (inactive) | – | – | – |
| C[C@@H]1C(=O)O[C@H]2CC34[C@H]5C[C@@H](C(C)(C)C)C36[C@@H](OC(=O)[C@@H]6O)OC4(C(=O)O5)[C@]21O (some centres not stated) | 57.6% (active) | 10.1 (inactive) | 79.2% (inactive) | 79.7% |
| CC1CCC2(OC1)O[C@H]1C[C@H]3[C@@H]4CC[C@H]5C[C@@H](O)CC[C@]5(C)[C@H]4CC(=O)[C@]3(C)[C@H]1[C@@H]2C (some centres not stated) | 74.2% (active) | 3.25 (inactive) | – | – |
| CCCC(=O)Nc1ncnc2c1ncn2[C@@H]1O[C@@H]2COP(=O)(O)O[C@@H]2C1OC(=O)CCC (some centres not stated) | 80% (active) | 3.33 (inactive) | – | – |
| COC1CC(O[C@H]2[C@H](C)[C@@H](OC3OC(C)CC(N(C)C)C3O)[C@@H](C)C[C@]3(CO3)C(=O)[C@H](C)[C@@H](O)[C@@H](C)[C@@H](C)OC(=O)[C@@H]2C)OC(C)C1O (some centres not stated) | 96.5% (active) | 26.4 (inactive) | 84.7% (inactive) | 90.7% |
| COc1cc(Br)c(CC2c3cc(OC)c(OC)cc3CCN2C)cc1OC (configuration not stated) | 9.4% (inactive) | – | – | – |
| CC1=C(C(=O)O)N2C(=O)[C@@H](NC(=O)[C@H](N)c3ccc(O)cc3)C2SC1 (some centres not stated) | 66.4% (active) | – | – | – |
| Nc1cccc2c1C(=O)c1cccc(N)c1C2=O | 105% (active) | – | – | – |
| CC1Nc2ccccc2C1NC(=O)c1ccc(Cl)c(S(N)(=O)=O)c1 (configuration not stated) | 26.2% (inactive) | – | – | – |
| COc1ccc([C@@H]2CC(=O)c3c(O)cc(O[C@@H]4OC(CO[C@@H]5OC(C)[C@H](O)[C@H](O)C5O)[C@@H](O)[C@@H](O)C4O)cc3O2)cc1O (some centres not stated) | 9.9% (inactive) | 9.92 (inactive) | 71.5% (inactive) | 80.9% |
| CCC(=O)OC1C(C)OC(OC2C(C)OC(O[C@H]3[C@@H](CC=O)C[C@@H](C)[C@@H](O)/C=C/C=C/C[C@@H](C)OC(=O)C[C@@H](OC(=O)CC)[C@@H]3OC)C(O)C2N(C)C)CC1(C)O (some centres not stated) | 72% (active) | 16.6 (inactive) | 77.4% (inactive) | 89% |
| C=N[C@@H](C(=O)N[C@@H]1C(=O)C2[C@@H](C(=O)O)C(C)(C)S[C@@H]21)c1ccccc1 (some centres not stated) | 10.1% (inactive) | – | – | – |
| O=C(O)c1cc2ccccc2c(Cc2cc3ccccc3c(C(=O)O)c2O)c1O (tested in a mixture with another compound) | 14.8% (inactive) | 7.75 (inactive) | 58.5% (inactive) | 76.8% |
| c1ccc2c3c([nH]c2c1)C1C2CCC(C4CCCNC42)N1CC3 (configuration not stated) | 15.6% (inactive) | 1.58 (inactive) | – | – |
| COc1ccc(CC(N)C(=O)N[C@@H]2C(O)[C@H](n3cnc4c(N(C)C)ncnc43)O[C@@H]2CO)cc1 (some centres not stated) | 10.7% (inactive) | 0.083 (inactive) | 13.2% (inactive) | 14.9% |
| NCC1OC(OC2C(N)CC(N)C(OC3OC(CO)C(O)C(N)C3O)C2O)C(N)CC1O (configuration not stated) | -2% (inactive) | 1.08 (inactive) | 57.1% (inactive) | 77.2% |

| Structure (SMILES) | fluorescence slope change [1] | survival [2] | parasite load remaining [3] | viability [3] |
| --- | --- | --- | --- | --- |
| C=C1CC23CC4C5[C@@]6(C)C[C@H](OC(=O)c7ccccc7)[C@@H](OC(C)=O)[C@@]57C2[C@H](OC(C)=O)[C@@H]1[C@H](O)[C@H]3[C@H]7N4C6 | 12.6% (inactive) | 4.92 (inactive) | – | – |
| C=C1C(=O)O[C@H]2C1CC/C(C)=C/CC[C@@]1(C)O[C@H]21 (some centres not stated) | 20.5% (inactive) | – | – | – |
| NCC[C@H](O)C(=O)NC1CC(N)C(OC2OC(CN)C(O)C(O)C2O)C(O)C1OC1OC(CO)C(O)C(N)C1O (some centres not stated) | 13.3% (inactive) | 1.75 (inactive) | 68.1% (inactive) | 76.6% |
| CC[C@H]1OC(=O)[C@H](C)[C@@H](OC2CC(C)(OC)C(O)C(C)O2)[C@H](C)[C@@H](OC2OC(C)CC(N(C)C)C2O)[C@](C)(O)C[C@@H](C)/C(=N\OCOCCOC)[C@H](C)[C@@H](O)[C@]1(C)O (some centres not stated) | 66.5% (active) | 6.25 (inactive) | – | – |
| NCC1OC(OC2C(N)CC(N)C(OC3OC(CO)C(O)C(N)C3O)C2O)C(O)C(O)C1O (configuration not stated) | 9.9% (inactive) | 5.58 (inactive) | 77.1% (inactive) | 78.9% |
| COc1ccc(C(=O)O[C@H]2CC[C@@]3(C)C4CCC5[C@]6(O)[C@@H](O)[C@H](O)[C@H]7[C@@H](CN8C[C@@H](C)CC[C@H]8[C@@]7(C)O)[C@@H]6C[C@@]53O[C@]42O)cc1OC (some centres not stated) | 2.5% (inactive) | – | – | – |
| CO/N=C(/C(=O)N[C@@H]1C(=O)N2C(C(=O)[O-])=C(C[N+]3(C)CCCC3)CS[C@H]12)c1csc(N)n1 | – | 5.92 (inactive) | – | – |
| Nc1ccc(S(=O)(=O)Nc2ccc3nccnc3c2)cc1 | 6.1% (inactive) | – | – | – |
| CC1OC(O[C@H]2/C=C/C=C/C=C/C=C/C=C/C=C/C=C/[C@H](C)[C@@H](O)[C@@H](C)[C@H](C)OC(=O)C[C@H](O)C[C@H](O)CC[C@@H](O)[C@H](O)C[C@H](O)C[C@]3(O)C[C@H](O)[C@@H](C(=O)O)[C@H](C2)O3)C(O)C(N)C1O (some centres not stated) | 94.6% (active) | 10.9 (inactive) | 50.3% (inactive) | 92.5% |
| COc1cc([C@@H]2c3cc4c(cc3[C@@H](O[C@@H]3O[C@@H]5CO[C@@H](C)O[C@H]5[C@H](O)[C@H]3O)C3COC(=O)[C@@H]32)OCO4)cc(OC)c1O (some centres not stated) | 20.9% (inactive) | 0.25 (inactive) | 64.7% (inactive) | 83.1% |
| NCC1OC(OC2C(N)CC(N)C(O)C2O[C@@H]2O[C@H](CO)[C@H](O)C2O)C(N)C(O)C1O (some centres not stated) | 50.5% (active) | 0.167 (inactive) | – | – |
| CC(C)N1CCN(c2ccc(OC[C@@H]3CO[C@@](Cn4cncn4)(c4ccc(Cl)cc4Cl)O3)cc2)CC1 | 82.8% (active) | 7.75 (inactive) | 57.7% (inactive) | 72.8% |
| CC[N+]1(C)C2CCC1CC(OC(=O)[C@H]1CCC(C(=O)OC3CC4CCC(C3)[N+]4(C)CC)(c3ccccc3)c3ccccc31)C2 (some centres not stated) | 92.7% (active) | 4.5 (inactive) | – | – |
| On1ccccc1=S | 9% (inactive) | – | – | – |
| CCC(C(=O)C(C)C(O)C(C)CCc1ccc(C)c(O)c1C(=O)O)[C@H]1O[C@](CC)([C@H]2CCC(O)(CC)[C@H](C)O2)C[C@@H]1C (some centres not stated) | 130% (active) | – | – | – |
| CC1O[C@H](O[C@]2(O[C@H]3CC[C@@]4(C)C(=CC[C@H]5[C@@H]6C[C@H]7[C@H]([C@H](C)[C@H]8CC[C@H](C)CN87)[C@@]6(C)CC[C@@H]54)C3)C[C@@H](O[C@@H]3OC(CO)[C@@H](O)[C@@H](O)C3O)[C@@H](O)C(CO)O2)C(O)[C@@H](O)[C@H]1O (some centres not stated) | 75.1% (active) | 4.89 (inactive) | 74.2% (inactive) | 82% |
